26 compounds from PubChem BioAssay (Tox21) can be followed below.

Several values for one entry are separate records, joined by “and”; a condition that tells them apart may be missing. Equal values may be shown once. Records with an inconclusive call do not appear. Where a structure was tested more than once in an assay, its records may differ in their call. Activity calls are given as the source filed them. Unless noted, the call rests on the fitted dose curve; in most records, active means well fitted curve in the direction sought with a large enough effect in the repeat runs; inconclusive means weak or mixed curves; inactive means no such curve, though single readings can be large; an effect the other way counts as inactive or inconclusive.

Assay [1] has as its target Acetylcholinesterase (Homo sapiens) (UniProt P22303). In words: Acetylcholinesterase (AChE) small molecule antagonists: enzyme-based qHTS assay (AID 1347397; calls by dose curve; further: nearly all actives have a fitted effect of over 55% in size; further: potency means the concentration at half of the fitted maximal effect). The settings on record: Potency: AChE enzyme activity inhibition; outcome: AChE enzyme activity inhibition. The essentials:
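Colorimetric DTNB readout of acetylthiocholine hydrolysis, 10 min at room temperature, after 30 min room-temperature exposure of 50 mU/mL recombinant human enzyme to compound; DMSO vehicle control.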
For orientation: Quantitative high-throughput screening tests each substance at several concentrations.

Assay [2] has the same target. As to the kind of experiment: Acetylcholinesterase (AChE) small molecule antagonists: fluorescence cell-based qHTS assay (AID 1347398; calls by dose curve; further: nearly all actives have a fitted effect of over 50% in size; further: potency means the concentration at half of the fitted maximal effect). The settings on record: Potency: AChE activity; outcome: AChE activity. The essentials: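 Cellular AChE activity read as thiocholine from acetylthiocholine hydrolysis, detected by Thiolite Green fluorescence at 490/520 nm after 40 min at room temperature. Compounds were pre-incubated 30 min at 37 C on adherent SH-SY5Y cells.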

For assay [3] the target is unchanged. As to the kind of experiment: Acetylcholinesterase (AChE) small molecule antagonists: enzyme-based qHTS assay with human liver microsomes (AID 1347399; calls by dose curve; further: nearly all actives have a fitted effect of over 60% in size). Conditions: Potency: qHTS inhibition; outcome: qHTS inhibition. Put shortly: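 Recombinant human AChE (50 mU/mL in the enzyme mix) and human liver microsomes (0.25 mg/mL final) were preincubated with compound and NADPH (0.25 mg/mL final) for 30 min at 37 C. Acetylthiocholine/DTNB was then added; thiocholine was read colorimetrically after 10 min at room temperature.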

The target in assay [4] is Cytochrome P450 2D6 (Homo sapiens) (UniProt P10635). In words: Cytochrome P450 Family 2 Subfamily D Member 6 (CYP2D6) small molecule antagonists: luciferase reporter qHTS assay (AID 1671196). Further: nearly all actives have a fitted effect of over 50% in size. Further: potency means the concentration at half of the fitted maximal effect. Put shortly:
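Enzyme and proluciferin substrate were first combined with test chemical for 10 min at room temperature. Adding NADPH regeneration solution started a 1 h reaction, stopped with luciferin detection reagent and read by luminescence 20 min later.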

Assay [5] concerns the target Cytochrome P450 2C19 (Homo sapiens) (UniProt P33261). In words: Cytochrome P450 Family 2 Subfamily C Member 19 (CYP2C19) small molecule antagonists: luciferase reporter qHTS assay (AID 1671197). Further: nearly all actives have a fitted effect of over 65% in size. Further: potency means the concentration at half of the fitted maximal effect. The essentials: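 P450-Glo CYP2C19 screening system; proluciferin substrate; DMSO compound stocks; 10 min RT preincubation; NADPH regeneration, 1 h at 37C; luciferin detection reagent, 20 min RT; luminescence as RLU.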
In general terms: A reporter such as luciferase makes a cellular process visible.

In assay [6] the target is Cytochrome P450 2C9 (Homo sapiens) (UniProt P11712). As to the kind of experiment: Cytochrome P450 Family 2 Subfamily C Member 9 (CYP2C9) small molecule antagonists: luciferase reporter qHTS assay (AID 1671198). Further: nearly all actives have a fitted effect of over 50% in size. Further: potency means the concentration at half of the fitted maximal effect. The essentials: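 Enzyme-substrate mix preincubated with compound 10 min at room temperature; reaction started with NADPH regeneration solution, 1 h 37C. Luminescent luciferin product read after 20 min detection reagent.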
Sequence of Cytochrome P450 2C9 (Homo sapiens) (P11712 whole entry, looked up): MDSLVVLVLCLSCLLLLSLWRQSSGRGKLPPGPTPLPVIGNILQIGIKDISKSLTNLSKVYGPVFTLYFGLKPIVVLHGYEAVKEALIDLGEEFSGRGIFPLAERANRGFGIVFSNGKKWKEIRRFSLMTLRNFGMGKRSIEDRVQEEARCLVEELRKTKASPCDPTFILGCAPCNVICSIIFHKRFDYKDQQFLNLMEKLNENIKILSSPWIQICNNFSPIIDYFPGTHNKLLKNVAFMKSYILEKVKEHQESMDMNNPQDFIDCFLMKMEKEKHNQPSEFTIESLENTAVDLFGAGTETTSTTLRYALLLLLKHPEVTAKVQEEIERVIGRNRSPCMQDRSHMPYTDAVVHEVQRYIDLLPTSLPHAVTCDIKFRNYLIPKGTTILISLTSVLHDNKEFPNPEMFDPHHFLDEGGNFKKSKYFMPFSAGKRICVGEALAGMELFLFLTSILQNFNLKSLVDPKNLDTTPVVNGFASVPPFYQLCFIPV

The target in assay [7] is Voltage-gated inwardly rectifying potassium channel KCNH2 (Homo sapiens) (UniProt Q12809). As to the kind of experiment: Human Ether-a-go-go-Related Gene (hERG) channel small molecule antagonists: fluorescence cell-based qHTS assay (AID 1671200).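 Further: hERG-expressing U2OS cells given a thallium stimulus after FluxOR II dye loading; series mostly up to about 77 µM; nearly all actives have a fitted effect of over 50% in size.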 The essentials:
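Kinetic two-minute fluorescence traces, sampled at 1 s, were collected following thallium stimulus of U2OS cells (1000 per well) that had been cultured overnight at 37 C and loaded with FluxOR II.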

Assay [8] addresses Cytochrome P450 3A4 (Homo sapiens) (UniProt P08684). In words: Cytochrome P450 Family 3 Subfamily A Member 4 (CYP3A4) small molecule antagonists: luciferase reporter qHTS assay (AID 1671201). Further: nearly all actives have a fitted effect of over 50% in size. Further: potency means the concentration at half of the fitted maximal effect. The essentials: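 Proluciferin-to-luciferin conversion by CYP3A4, NADPH-regenerated, 1 h RT; luminescence read as RLU. Ketoconazole as control.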
In assay [9] the target is Cytochrome P450 1A2 (Homo sapiens) (UniProt P05177). In words: Cytochrome P450 Family 1 Subfamily A Member 2 (CYP1A2) small molecule antagonists: luciferase reporter qHTS assay (AID 1671199). Further: nearly all actives have a fitted effect of over 50% in size. Further: potency means the concentration at half of the fitted maximal effect. Put shortly: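 Compounds were incubated with CYP1A2 and a luminogenic proluciferin substrate for 10 min at room temperature before the reaction was started with NADPH regeneration solution. After 1 h, detection reagent was added and light output, proportional to CYP activity, was recorded.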
Sequence of Cytochrome P450 1A2 (Homo sapiens) (P05177 whole entry, looked up): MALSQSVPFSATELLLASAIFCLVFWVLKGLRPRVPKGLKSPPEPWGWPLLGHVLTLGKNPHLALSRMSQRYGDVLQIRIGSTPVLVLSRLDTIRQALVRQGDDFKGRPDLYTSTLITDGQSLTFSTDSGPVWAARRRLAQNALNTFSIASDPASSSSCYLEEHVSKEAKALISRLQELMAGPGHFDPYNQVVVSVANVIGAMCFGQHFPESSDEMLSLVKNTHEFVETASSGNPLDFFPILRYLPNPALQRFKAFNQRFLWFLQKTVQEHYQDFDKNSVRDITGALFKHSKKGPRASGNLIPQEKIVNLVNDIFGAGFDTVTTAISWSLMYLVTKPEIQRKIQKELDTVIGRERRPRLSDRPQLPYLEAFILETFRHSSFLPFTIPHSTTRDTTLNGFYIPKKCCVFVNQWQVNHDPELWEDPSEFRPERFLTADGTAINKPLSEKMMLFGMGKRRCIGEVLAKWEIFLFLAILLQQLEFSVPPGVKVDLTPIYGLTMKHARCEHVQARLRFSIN

Sequence of Cytochrome P450 2D6 (Homo sapiens) (P10635 whole entry, looked up): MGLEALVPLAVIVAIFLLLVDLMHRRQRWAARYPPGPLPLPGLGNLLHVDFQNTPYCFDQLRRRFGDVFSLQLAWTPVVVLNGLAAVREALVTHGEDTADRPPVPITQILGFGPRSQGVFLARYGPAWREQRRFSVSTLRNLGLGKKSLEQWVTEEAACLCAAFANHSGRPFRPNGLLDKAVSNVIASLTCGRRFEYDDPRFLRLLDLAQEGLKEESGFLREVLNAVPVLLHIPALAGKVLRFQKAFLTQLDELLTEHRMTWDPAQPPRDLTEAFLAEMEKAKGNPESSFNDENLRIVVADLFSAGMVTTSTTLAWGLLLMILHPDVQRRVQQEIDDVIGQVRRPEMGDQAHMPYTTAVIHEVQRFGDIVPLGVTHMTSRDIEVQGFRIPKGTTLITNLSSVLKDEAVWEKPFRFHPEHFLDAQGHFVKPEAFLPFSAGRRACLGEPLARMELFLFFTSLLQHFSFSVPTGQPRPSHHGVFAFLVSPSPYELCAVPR
Sequence of Cytochrome P450 3A4 (Homo sapiens) (P08684 whole entry, looked up): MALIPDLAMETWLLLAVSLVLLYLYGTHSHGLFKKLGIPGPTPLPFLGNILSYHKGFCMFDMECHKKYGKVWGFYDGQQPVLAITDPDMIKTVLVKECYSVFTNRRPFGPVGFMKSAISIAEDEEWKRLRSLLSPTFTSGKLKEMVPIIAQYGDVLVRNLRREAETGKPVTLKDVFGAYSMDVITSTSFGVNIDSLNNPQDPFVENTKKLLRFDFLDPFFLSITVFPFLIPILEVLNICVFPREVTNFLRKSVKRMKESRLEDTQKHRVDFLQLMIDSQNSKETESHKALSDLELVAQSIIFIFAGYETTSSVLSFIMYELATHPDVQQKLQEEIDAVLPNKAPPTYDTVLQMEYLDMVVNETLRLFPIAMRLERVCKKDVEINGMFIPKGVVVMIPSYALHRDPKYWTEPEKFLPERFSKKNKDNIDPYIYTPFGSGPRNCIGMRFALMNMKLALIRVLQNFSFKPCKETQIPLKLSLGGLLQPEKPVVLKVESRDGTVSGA
Sequence of Acetylcholinesterase (Homo sapiens) (P22303 whole entry, looked up): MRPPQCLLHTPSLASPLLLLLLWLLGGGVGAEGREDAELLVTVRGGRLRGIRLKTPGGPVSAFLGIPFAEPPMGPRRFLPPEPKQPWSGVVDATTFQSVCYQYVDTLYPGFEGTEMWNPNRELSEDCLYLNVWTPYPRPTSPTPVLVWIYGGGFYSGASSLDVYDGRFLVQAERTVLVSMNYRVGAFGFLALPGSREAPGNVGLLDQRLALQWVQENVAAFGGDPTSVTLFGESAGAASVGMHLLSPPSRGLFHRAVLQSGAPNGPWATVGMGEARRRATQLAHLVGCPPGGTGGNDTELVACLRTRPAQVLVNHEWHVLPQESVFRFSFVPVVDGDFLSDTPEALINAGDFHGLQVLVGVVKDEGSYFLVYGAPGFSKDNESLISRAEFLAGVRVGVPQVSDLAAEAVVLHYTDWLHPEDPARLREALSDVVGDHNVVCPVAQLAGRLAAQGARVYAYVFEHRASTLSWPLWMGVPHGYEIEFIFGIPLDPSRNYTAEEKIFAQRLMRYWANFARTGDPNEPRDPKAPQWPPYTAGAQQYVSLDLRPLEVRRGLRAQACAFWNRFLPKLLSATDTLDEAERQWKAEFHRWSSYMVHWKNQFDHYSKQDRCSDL
Sequence of Voltage-gated inwardly rectifying potassium channel KCNH2 (Homo sapiens) (Q12809 whole entry, looked up): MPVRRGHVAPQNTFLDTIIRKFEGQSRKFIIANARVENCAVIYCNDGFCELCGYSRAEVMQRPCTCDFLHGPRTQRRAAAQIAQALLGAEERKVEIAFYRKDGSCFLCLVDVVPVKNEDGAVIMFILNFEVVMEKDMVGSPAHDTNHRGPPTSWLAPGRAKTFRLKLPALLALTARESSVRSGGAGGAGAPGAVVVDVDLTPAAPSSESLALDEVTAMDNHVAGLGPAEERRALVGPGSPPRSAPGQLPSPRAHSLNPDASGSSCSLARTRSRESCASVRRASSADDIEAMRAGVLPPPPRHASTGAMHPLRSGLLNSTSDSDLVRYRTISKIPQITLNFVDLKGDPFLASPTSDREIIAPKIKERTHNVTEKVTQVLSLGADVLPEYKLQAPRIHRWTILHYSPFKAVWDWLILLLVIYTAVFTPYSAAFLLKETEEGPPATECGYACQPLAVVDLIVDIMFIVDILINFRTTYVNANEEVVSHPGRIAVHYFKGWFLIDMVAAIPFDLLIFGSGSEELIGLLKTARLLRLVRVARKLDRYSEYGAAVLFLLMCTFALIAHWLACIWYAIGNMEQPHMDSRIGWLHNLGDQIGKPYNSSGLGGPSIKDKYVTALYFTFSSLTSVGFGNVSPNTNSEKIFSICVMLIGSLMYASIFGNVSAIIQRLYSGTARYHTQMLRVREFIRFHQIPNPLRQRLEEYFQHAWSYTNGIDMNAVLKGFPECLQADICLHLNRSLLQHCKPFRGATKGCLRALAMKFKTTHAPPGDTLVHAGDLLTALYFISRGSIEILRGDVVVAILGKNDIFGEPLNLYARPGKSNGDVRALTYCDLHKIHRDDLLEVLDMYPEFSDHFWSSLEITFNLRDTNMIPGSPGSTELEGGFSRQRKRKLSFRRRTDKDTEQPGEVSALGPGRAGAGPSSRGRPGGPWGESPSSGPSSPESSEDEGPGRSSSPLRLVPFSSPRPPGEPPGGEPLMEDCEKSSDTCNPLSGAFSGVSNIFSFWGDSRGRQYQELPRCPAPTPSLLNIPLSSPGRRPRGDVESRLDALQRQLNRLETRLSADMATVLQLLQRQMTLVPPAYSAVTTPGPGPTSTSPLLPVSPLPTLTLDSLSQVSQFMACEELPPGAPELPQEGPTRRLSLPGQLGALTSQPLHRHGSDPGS
Sequence of Cytochrome P450 2C19 (Homo sapiens) (P33261 whole entry, looked up): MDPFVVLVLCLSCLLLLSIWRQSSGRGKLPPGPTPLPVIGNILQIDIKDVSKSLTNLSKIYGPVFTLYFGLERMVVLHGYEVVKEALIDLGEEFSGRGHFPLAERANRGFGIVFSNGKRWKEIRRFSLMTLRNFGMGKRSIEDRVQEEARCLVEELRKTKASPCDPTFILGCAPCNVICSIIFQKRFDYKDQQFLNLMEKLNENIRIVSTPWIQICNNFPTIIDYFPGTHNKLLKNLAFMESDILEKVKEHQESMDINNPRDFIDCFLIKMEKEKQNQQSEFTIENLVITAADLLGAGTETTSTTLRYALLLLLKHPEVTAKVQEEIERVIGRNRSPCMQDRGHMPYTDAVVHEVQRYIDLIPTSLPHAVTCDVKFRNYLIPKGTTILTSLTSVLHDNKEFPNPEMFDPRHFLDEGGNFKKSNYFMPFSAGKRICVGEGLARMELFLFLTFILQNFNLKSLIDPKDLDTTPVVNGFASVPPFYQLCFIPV

For `CCC(C)(C)O`, the Potency entry in assay [1], in [2], in [3], in assay [4], in assay [5] and in assay [6] was “inactive” in each case. Moreover, the Potency result in assay [7] and in assay [8] was “inactive” each time.
As for `Cc1nnc(-c2ccccc2)c(=O)n1N`, the Potency entry in assay [1], in assay [2], in assay [3], in [4], in [5] and in assay [7] was “inactive” in each case. For the same compound, the Potency result in [8] was “inactive”. For the same compound, the Potency in [9] is 35.6 µM (active).
In the case of `CC(C)c1ccc(NC(=O)N(C)C)cc1`, the Potency entry in assay [1], in [2], in assay [3], in assay [4], in [7] and in assay [8] was “inactive” in each case. Further, the Potency in assay [5] was 31.7 µM (active); in assay [9], 15.9 µM (active).
As for `COc1ccc(C(=O)c2c(C)n(CCN3CCOCC3)c3ccccc23)cc1`, the Potency result in assay [1], in [2], in assay [3] and in assay [7] was “inactive” in each case. Besides, the Potency is 15.5 µM (active) in assay [4], 34.7 µM (active) in assay [5] and 12.3 µM (active) in assay [6].
Turning to `CCSCc1ccccc1OC(=O)NC`, the figures for the Potency in assay [1], in assay [2] and in assay [9] were 20 µM (active), 22.4 µM (active) and 63.3 µM (active), respectively. In addition, the Potency entry in assay [3], in [4], in assay [5], in assay [7] and in assay [8] was “inactive” in each case.
On to `CCC(C)Cl` (stereo not given), for which the Potency result in [1], in [2], in assay [3], in assay [4], in assay [5] and in assay [6] was “inactive” each time. Also, the Potency result in [7] and in assay [8] was “inactive” each time.
Consider `N#CC(C#N)=Cc1ccc(O)c(O)c1`, for which the Potency entry in assay [1], in assay [2], in [3], in assay [4], in assay [5] and in assay [7] was “inactive” each time. Besides, the Potency result in [8] is “inactive”. Also, the Potency in assay [6] was 17.4 µM (active).
Consider `SCc1ccccc1`, for which the Potency entry in [1], in assay [2], in assay [3], in assay [4] and in assay [8] was “inactive” throughout. Besides, the Potency in [5] was 7.31 µM (active); in [6], 36.6 µM (active); in assay [9] it was 32.6 µM (active).
For `CCN(C(C)=O)c1cccc(-c2ccnc3c(C#N)cnn23)c1`, the Potency entry in [1], in assay [2], in [3], in assay [4], in assay [9] and in [7] was “inactive” in each case. In addition, in assay [8], the Potency entry was “inactive”. Besides, the Potency in [5] was 27.5 µM (active).
For the compound `CC(C)(C)OOC(C)(C)CCC(C)(C)OOC(C)(C)C`, the Potency result in [1], in assay [2], in assay [3], in assay [4], in [5] and in assay [9] was “inactive” in each case. In addition, the Potency entry in assay [7] and in assay [8] was “inactive” in each case.
Consider `N#CC(C#N)=C(C#N)C#N`, for which the Potency entry in assay [1], in assay [2], in [3] and in assay [7] was “inactive” in each case. The Potency in assay [5] was 58.9 µM (active); in assay [6] it was 33.1 µM (active); in assay [9], 41.7 µM (active); in assay [8] it was 20.9 µM (active).
Consider `Oc1cccc(Cl)c1`, for which the Potency entry in assay [1], in assay [2], in assay [3], in assay [4], in assay [6] and in assay [7] was “inactive” throughout. Further, the Potency result in assay [8] was “inactive”.
Take `OCCSSCCO`: the Potency result in assay [1], in assay [2], in assay [3], in assay [4], in [7] and in [8] was “inactive” each time. Moreover, the Potency in [5] was 56.4 µM (active).
Consider `CC(=O)OC(c1ccccc1)C(Cl)(Cl)Cl` (stereo not given), for which the Potency result in assay [1], in assay [2], in assay [3], in [4], in [5] and in assay [9] was “inactive” throughout. Further, the Potency result in assay [8] is “inactive”.
In the case of `O=C([O-])c1ccccn1.O=C([O-])c1ccccn1.O=C([O-])c1ccccn1.[Cr+3]`, the Potency result in assay [1], in assay [2], in assay [3] and in assay [7] was “inactive” each time. Further, the Potency in [4] and in assay [9] was 79.9 µM (active) each time.
For `CC(C)CCON=O`, the Potency entry in assay [1], in assay [2], in [3], in [5], in [6] and in assay [9] was “inactive” throughout. The Potency entry in [7] and in assay [8] was “inactive” throughout.
As to `CCOC(=O)c1cncn1C(C)c1ccccc1` (stereo not given), the Potency result in assay [1], in assay [2], in assay [3], in [4] and in assay [7] was “inactive” throughout. Further, the Potency in [6] was 12.3 µM (active).
On to `CCCCC#N`, for which the Potency result in assay [1], in [2], in assay [3], in assay [4], in assay [6] and in assay [9] was “inactive” each time. In addition, the Potency entry in [7] and in assay [8] was “inactive” throughout.
For the compound `CCOC(=O)NC(O)C(Cl)(Cl)Cl` (stereo not given), the Potency entry in assay [1], in assay [2], in assay [3], in [4], in [6] and in assay [9] was “inactive” each time. Besides, the Potency entry in assay [7] and in assay [8] was “inactive” each time.
In the case of `O=C(Cl)OCCOCCOC(=O)Cl`, the Potency entry in assay [1], in assay [2], in assay [3], in assay [7] and in [8] was “inactive” throughout. The Potency in [4] is 79.6 µM (active).
On to `O=S(=O)(Cl)Cl`, for which the Potency result in [1], in assay [2], in assay [3], in assay [4], in [6] and in [9] was “inactive” throughout. The Potency result in assay [7] and in [8] was “inactive” each time.
With `CCOC(=O)C1OC1(C)c1ccccc1` (stereo not given), the Potency result in assay [1], in [2], in assay [3], in [7] and in assay [8] was “inactive” each time. Besides, the Potency was 71.6 µM (active) and inactive in [4]; 35.9 µM (active) and 71 µM (active) in assay [5].
On to `NC(=O)CF`, for which the Potency result in assay [1], in [2], in assay [3], in [5], in assay [6] and in assay [9] was “inactive” in each case. Also, the Potency result in [7] and in assay [8] was “inactive” in each case.
Consider `CN[C@@H](C)[C@H](O)c1ccccc1`, for which the Potency result in assay [1], in assay [2], in assay [3], in [5], in [6] and in [9] was “inactive” throughout. Also, the Potency entry in assay [7] and in assay [8] was “inactive” in each case.
Regarding `Nc1ccccc1C(=O)OCCc1ccccc1`, the Potency entry in assay [1], in assay [2], in [3] and in [7] was “inactive” throughout. The Potency in assay [5] is 5.66 µM (active) and 8.94 µM (active); in assay [6] it was 31.8 µM (active) and 35.6 µM (active); in assay [9], 7.13 µM (active) and 7.1 µM (active).
With `CC(O)CN1CCN(CC(=O)[O-])CCN(CC(=O)[O-])CCN(CC(=O)[O-])CC1.[Gd+3]` (stereo not given), the Potency entry in assay [1], in assay [2], in assay [3], in [4], in [9] and in assay [7] was “inactive” in each case. Further, the Potency result in assay [8] was “inactive”.
